Among the data in PubChem BioAssay (Tox21) are Potency values, retold here.

This assay addresses Beta-2 adrenergic receptor (Homo sapiens) (UniProt P07550). In words: Adrenergic beta2 receptor (ADRB2) small molecule agonists, cell-based qHTS assay (AID 1963593).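 Further: CHO cells stably overexpressing human ADRB2.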 The method in brief: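 CHO cells stably over-expressing ADRB2 were plated overnight at 37C, then dosed with compounds plus a stimulation mix containing 100uM IBMX and 25uM Ro-20-1724 for 0.5hr at room temperature. cAMP was measured by HTRF competition, 1hr.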
On the technique in general: qHTS replaces the single test concentration by a dilution series.

Records with an inconclusive call do not appear. Entries that show only a call come without a potency. The source made the active and inactive calls. The call rests on the fitted dose curve.

Sequence of Beta-2 adrenergic receptor (Homo sapiens) (P07550 whole entry, looked up): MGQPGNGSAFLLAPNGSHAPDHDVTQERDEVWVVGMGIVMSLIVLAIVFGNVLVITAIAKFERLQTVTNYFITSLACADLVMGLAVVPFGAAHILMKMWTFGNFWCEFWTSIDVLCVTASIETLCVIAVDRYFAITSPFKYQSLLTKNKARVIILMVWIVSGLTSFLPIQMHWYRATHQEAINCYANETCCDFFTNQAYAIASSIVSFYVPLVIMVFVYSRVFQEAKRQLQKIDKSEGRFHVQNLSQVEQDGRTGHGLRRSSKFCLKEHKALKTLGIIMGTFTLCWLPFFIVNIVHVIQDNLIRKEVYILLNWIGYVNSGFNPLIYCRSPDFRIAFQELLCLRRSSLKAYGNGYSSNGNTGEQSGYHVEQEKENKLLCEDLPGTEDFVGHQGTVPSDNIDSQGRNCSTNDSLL

Turning to `O=C1OC(CCN2CCCCC2)OC1(c1ccccc1)c1ccccc1` (centres undefined), the Potency entry is “inactive”.

In the case of `O=C(NC(=O)c1c(F)cccc1F)Nc1cc(Cl)c(F)c(Cl)c1F`, the Potency entry was “inactive”.

With `CCCCCCCCCCCCCN1CC(C)OC(C)C1` (centres undefined), the Potency result is “inactive”.

Turning to `ClC(Cl)=C(Cl)Cl`, the Potency entry is “inactive”.

As to `Oc1ccccc1Br`, the Potency entry was “inactive”.

As for `CCOC(=O)c1ncn2c1CN(C)C(=O)c1c(I)cccc1-2`, the Potency result was “inactive”.

Turning to `O=C(O)C(Br)CBr` (centres undefined), the Potency result is “inactive”.

As for `C[C@@H]1CC2=CC(=O)CC[C@@H]2[C@H]2CC[C@@]3(C)[C@@H](CC[C@]3(C)O)[C@@H]21`, the Potency entry was “inactive”.

For the compound `ClCc1cccc(Cl)c1`, the Potency entry was “inactive”.

On to `Cc1c([N+](=O)[O-])cc2c(c1[N+](=O)[O-])C(C)(C)CC2(C)C`, for which the Potency entry was “inactive”.

Regarding `CC(C)[C@@H](Nc1ccc(C(F)(F)F)cc1Cl)C(=O)OC(C#N)c1cccc(Oc2ccccc2)c1` (some centres undefined), the Potency result is “inactive”.

On to `O=C(O)CC(Cl)C(=O)O` (centres undefined), for which the Potency entry was “inactive”.

With `CCC(=O)C(CCN(C)C)(c1ccccc1)c1ccccc1`, the Potency result was “inactive”.

For `N#C/C=C/c1ccccc1`, the Potency entry was “inactive”.

With `CCSC(C)CC1CC(=O)C(/C(CC)=N/OC/C=C/Cl)=C(O)C1` (centres undefined), the Potency entry was “inactive”.

In the case of `COc1ccc2c(c1OC)C(=O)O[C@H]2[C@@H]1c2cc3c(cc2CCN1C)OCO3`, the Potency result is “inactive”.

Regarding `COc1cc(C=O)cc2c1[C@H](COC(N)=O)[C@]1(OC(C)=O)ON2C[C@H]2[C@@H]1N2C(C)=O`, the Potency result was “inactive”.

As for `CSC1=N[C@@](C)(c2ccccc2)C(=O)N1Nc1ccccc1`, the Potency result was “inactive”.

With `CCC(C(N)=O)N1CCCC1=O` (centres undefined), the Potency entry is “inactive”.

Turning to `COc1ccc(CN2CCNCC2)c(OC)c1OC`, the Potency result is “inactive”.

`CCCN1CCC[C@@H]2Cc3[nH]ncc3C[C@H]21`: the Potency result is “inactive”.

For the compound `CCOC(=O)OC1=C(c2cc(C)ccc2C)C(=O)NC12CCC(OC)CC2` (centres undefined), the Potency entry is “inactive”.

Take `COc1ccc(C(=O)N2CCCC2=O)cc1`: the Potency result was “inactive”.

Take `O=S1(=O)OCCO1`: the Potency result was “inactive”.

Regarding `S=C=Nc1cccc2ccccc12`, the Potency result is “inactive”.

As for `O=C(N/N=C/c1ccc([N+](=O)[O-])o1)c1cc([N+](=O)[O-])cc([N+](=O)[O-])c1O`, the Potency entry was “inactive”.

For `CC(O)C#N` (centres undefined), the Potency result was “inactive”.

`CC1NCCOC1c1ccccc1` (centres undefined): the Potency entry was “inactive”.

For `CO/C=C(/C(=O)OC)c1ccccc1COc1cccc(C(F)(F)F)n1`, the Potency entry is “inactive”.

Turning to `ClC=C(Cl)Cl`, the Potency result was “inactive”.

Consider `Cc1c([N+](=O)[O-])c(C)c([N+](=O)[O-])c(C(C)(C)C)c1[N+](=O)[O-]`, for which the Potency entry was “inactive”.

With `CN(CCCC(O)c1cccnc1)N=O` (centres undefined), the Potency result is “inactive”.

In the case of `Nc1n[nH]c(N)n1`, the Potency result was “inactive”.

`CC(=O)CN(CC(C)=O)N=O`: the Potency result is “inactive”.

Consider `CCCCOC(C)=O`, for which the Potency entry is “inactive”.

With `Cc1ccccc1C(=O)Nc1cccc(OC(C)C)c1`, the Potency result is “inactive”.

In the case of `C1CCNCC1`, the Potency entry is “inactive”.

`CCOC(=O)NC(C)(C)Cc1ccc(Cl)cc1`: the Potency result was “inactive”.

Regarding `N[C@@H]1C[C@H]1c1ccccc1`, the Potency result is “inactive”.
